Measurements as given in PubChem BioAssay (EPA / NIEHS).
Inconclusive results are not listed. Calls of active or inactive are those of the source. Rule for the calls: active = hit-call score of the fitted dose curve at least 0.9, where 1 is the maximum; inconclusive = response in the unintended direction; inactive = score below 0.9.

Target: AR (gene 367) (UniProt P10275)
Assay: ACEA_AR_antagonist_80hr: ACEA Biosciences xCELLigence Real-Time Cell Analysis on Androgen Receptor Antagonism for Proliferation (AID 2283787)
Description: ACEA_AR_antagonist is a cell-based, single-readout assay that uses 22Rv1, a human prostate cancer cell line, with measurements taken at 80 hours after chemical dosing in a 384-well plate, although TO5 and TO6 (mc0.srcf) used a 96-well plate. Differences in plate size can be ignored given data normalization.ACEA_AR_antagonist_80hr is one of two assay component(s) measured or calculated from the ACEA_AR assay. It is designed to make measurements of real-time cell-growth kinetics, a form of growth reporter, as detected with electrical impedance signals by Real-Time Cell Electrode Sensor (RT-CES) technology.Data from the assay component ACEA_AR_antagonist_80hr was analyzed in the positive analysis fitting direction relative to DMSO as the negative control and baseline of activity. Using a type of growth reporter, measures of the cells for loss-of-signal activity can be used to understand the signaling at the pathway-level as they relate to the gene AR. Furthermore, this assay endpoint can be referred to as a primary readout, because this assay has produced multiple assay endpoints where this one serves a signaling function. To generalize the intended target to other relatable targets, this assay endpoint is annotated to the nuclear receptor intended target family, where the subfamily is steroidal.
The xCELLigence system Multi-E-Plate stations were used to measure the time-dependent response to chemicals. Each compound was tested in an eight-point, 1:4 serial dilution series starting at a maximum final concentration of 100 uM. A maximum starting concentration of 0.5% DMSO was present in the 100 uM chemical samples and was diluted along with the test article dilution series. The screen was performed in biological duplicate using two separate, 96-well, E-Plates 96 for each dilution series (n = 2). Positive controls (MG132 and testosterone) and a negative control (assay media) were tested in quadruplicate on each testing plate. […] Reference compounds were tested with 8 concentrations with 1:5 serial dilutions. All screening was carried out by ACEA Biosciences, Inc. (San Diego, CA). 22Rv1 cells purchased from ATCC were maintained in media supplemented with 10% fetal bovine serum (FBS). Before screening, 22Rv1 cells were preconditioned in assay medium. Cells were then detached and seeded in E-Plates 96 in assay medium. After overnight monitoring of growth once every hour, compounds were added to […] cells and remained in the medium until the end of the experiment. Cellular responses were then recorded once every 5 min for the first 5 h, and once every hour for an additional 100 h.

Chain of AR (gene 367) (P10275 whole entry, looked up): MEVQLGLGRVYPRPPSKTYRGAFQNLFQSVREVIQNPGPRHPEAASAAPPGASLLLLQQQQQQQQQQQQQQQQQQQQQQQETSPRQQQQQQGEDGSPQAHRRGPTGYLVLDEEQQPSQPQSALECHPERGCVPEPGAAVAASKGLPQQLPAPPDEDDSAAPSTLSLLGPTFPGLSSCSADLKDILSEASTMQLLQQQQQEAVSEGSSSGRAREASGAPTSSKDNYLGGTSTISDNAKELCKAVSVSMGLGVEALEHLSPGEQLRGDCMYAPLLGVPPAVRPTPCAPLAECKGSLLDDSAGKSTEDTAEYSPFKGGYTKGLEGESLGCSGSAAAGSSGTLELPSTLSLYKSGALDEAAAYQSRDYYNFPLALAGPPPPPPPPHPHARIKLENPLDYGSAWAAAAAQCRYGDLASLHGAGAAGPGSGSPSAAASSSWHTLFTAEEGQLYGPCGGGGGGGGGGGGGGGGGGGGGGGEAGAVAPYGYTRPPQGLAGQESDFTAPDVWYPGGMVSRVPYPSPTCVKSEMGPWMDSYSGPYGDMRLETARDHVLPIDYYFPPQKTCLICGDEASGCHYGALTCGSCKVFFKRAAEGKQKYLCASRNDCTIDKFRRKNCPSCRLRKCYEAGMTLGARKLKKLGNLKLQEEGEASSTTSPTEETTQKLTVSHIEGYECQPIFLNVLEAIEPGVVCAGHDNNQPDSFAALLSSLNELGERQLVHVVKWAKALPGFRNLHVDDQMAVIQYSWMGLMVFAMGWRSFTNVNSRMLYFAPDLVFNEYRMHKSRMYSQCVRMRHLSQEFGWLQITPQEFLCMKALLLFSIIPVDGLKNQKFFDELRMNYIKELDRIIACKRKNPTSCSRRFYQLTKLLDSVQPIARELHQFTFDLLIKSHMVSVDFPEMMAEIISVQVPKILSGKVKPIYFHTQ

Structure (SMILES) | outcome | AC50
OCc1ccccc1 | inactive | 
COCc1nnc(-c2ccc[n+]([O-])c2)n1-c1c(Cl)c(Cl)cc2[nH]c(=O)c(=O)[nH]c12 | inactive | 
CCCCCCCCCCCCCCCCOS(=O)(=O)O |  | 46.2 µM (active)
CCCCCCOC(=O)CC(CC(=O)OCCCCCC)(OC(=O)CCC)C(=O)OCCCCCC | inactive | 
COc1cc2c(c(OC)c1OC)-c1ccc(OC)c(=O)cc1[C@@H](NC(C)=O)CC2 |  | 0.00409 µM (active)
COc1cc(C(C)C)c2c(c1)S(=O)(=O)N(COc1cc(=O)n3cccc(OCCN4CCCCC4)c3n1)C2=O |  | 18 µM (active)
CCN(CC)C(=S)SSC(=S)N(CC)CC |  | 25.6 µM (active)
OCCOCCOCCO | inactive | 
CCCCC(CC)C(=O)OCCOCCOCCOC(=O)C(CC)CCCC (stereo unspecified) |  | 65.8 µM (active)
C=CCc1cc(S(=O)(=O)c2ccc(O)c(CC=C)c2)ccc1O |  | 26.2 µM (active)
CCc1cccc(CC)c1N |  | 7.11 µM (active)
